These results are taken from PubChem BioAssay.

The nature of test [1]: A549 cell viability effects, profiling panel, calcein-AM fluorescence, 48 h, basal (AID 1162). The following applies: higher = more signal.
Test [2] is described as follows: adipocyte viability effects, profiling panel, cell-based, 3T3-L1 adipocytes, calcein-AM fluorescence, 48 h, basal (AID 1163). The following applies: 3T3-L1 adipocytes viability, higher = more signal.
Test [3] in a line: HepG2 cell viability effects, profiling panel, calcein-AM fluorescence, 48 h, basal (AID 1164). The following applies: higher = more signal.
The nature of test [4]: MM1S cell viability effects, profiling panel, calcein-AM fluorescence, 48 h, basal (AID 1165).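 Note: viability of MM1S multiple myeloma cells under basal unstimulated conditions.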 The following applies: higher = more signal.
Test [5] can be described thus: basal RPMI8226 viability, no added stimulus, profiling panel, cell-based, calcein-AM fluorescence, 48 h, PK04 Diversity Set (AID 1166).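 Note: cells grown under basal conditions without added stimulus.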 The following applies: RPMI8226 myeloma viability, higher = more signal.
A short description of test [6]: basal HepG2 mitochondrial membrane potential changes, profiling panel, cell-based, JC-1 fluorescence, 24 h, 100 nL compound (AID 1167). To be noted: higher = more signal.
Test [7] in a line: basal 3T3-L1 adipocyte mitochondrial potential changes, profiling panel, cell-based, JC-1 fluorescence, 3T3-L1 adipocytes, 24 h, 100 nL compound (AID 1168). To be noted: JC-1 mitochondrial fluorescence, higher = more signal, called active from +8 up or from −8 down.
A short description of test [8]: basal RPMI8226 mitochondrial membrane potential changes, profiling panel, cell-based, JC-1 fluorescence, 24 h, 100 nL compound (AID 1169). To be noted: RPMI8226 myeloma, JC-1 mitochondrial potential fluorescence, higher = more signal.
Test [9] is described as follows: basal MM1S mitochondrial membrane potential changes, profiling panel, cell-based, JC-1 fluorescence, 24 h, 100 nL compound (AID 1170). The following applies: higher = more signal.
Test [10] in a line: A549 lung cancer cell viability effects, profiling panel, resazurin fluorescence, 24 h, PK04 Diversity Set (AID 1171). To be noted: higher = more signal, called active from +8 up or from −8 down. (In general: Resazurin is reduced to fluorescent resorufin, in cell work by metabolically active cells.)

Calls of active or inactive are those of the source.
Note: test concentration not given here.

Take `COc1cccc(C)c1NC(=O)O[C@H]1[C@H](OC(=O)Nc2ccc3c(c2)OCO3)[C@H](OC(=O)Nc2ccc3c(c2)OCO3)[C@@H](OC)O[C@@H]1CO`: the z-score in [1] is -0.934; in test [2] it was 0.372; in test [3], -0.997; in [4], -1.62; in [5], -1.82; in test [6], -0.514. Moreover, the z-score in [7] was 0.308 (inactive); in test [8], -0.136; in test [9], -0.724; in [10] it was -0.654 (inactive).

As for `O=C1NC(=O)C2C1C=CC(C(O)C(c1ccccc1)c1ccccc1)N2Nc1ccccn1` (stereo not given), the z-score in test [1] is 0.795; in test [2], -0.46; in test [3] it was 0.605; in test [4], 0.332; in test [5], 0.077; in test [6] it was 0.176. Further, the z-score in [7] is -0.219 (inactive); in test [8] it was 0.432; in test [9] it was 0.525; in test [10] it was -0.0343 (inactive).

As for `CCOC(=O)C[C@H]1[C@H](OC(=O)c2ccccc2-c2ccccc2)[C@@H](NC(=O)CC(C)C)c2cc(OCCCO)ccc2N1C(=O)c1ccccc1`, the z-score in test [1] was 0.682; in [2] it was 1.32; in test [3], -0.177; in [4], -0.271; in test [5], 0.107; in [6], 2.01. Moreover, the z-score was 0.197 (inactive) in test [7], -0.986 in test [8], -0.0327 in test [9] and 1.65 (inactive) in test [10].

Regarding `CCOC(=O)C[C@H]1[C@H](OC(=O)c2ccc(-c3ccccc3)cc2)[C@@H](NC(=O)c2ccc(-c3ccccc3)cc2)c2cc(OCCCO)ccc2N1C(=O)c1ccccc1`, the z-score in test [1] was -0.555; in test [2], -0.132; in [3] it was -0.134; in test [4], 0.125; in [5], -0.473; in [6], 0.642. The z-score in test [7] is -0.45 (inactive); in [8], 0.812; in [9] it was 0.0869; in [10], -0.769 (inactive).

Turning to `COC(=O)[C@H]1N=C(c2ccc(OCCCO)cc2)O[C@H]1c1ccccc1N=[N+]=[N-]`, the z-score is -0.206 in test [1]; 0.323 in test [2]; -0.151 in test [3]; -0.862 in test [4]; -1.44 in [5]; -0.434 in test [6]. Further, the z-score in test [7] was -0.419 (inactive); in test [8] it was -0.739; in test [9] it was 0.567; in test [10], -0.15 (inactive).

For `COCCCNC(=O)[C@@]1(Cc2ccccc2I)c2ccccc2C(=O)N(C2CCCCC2)[C@H]1c1ccc(CO)cc1`, the z-score in test [1] was -0.126; in test [2], 0.2; in test [3], -0.335; in test [4], -0.339; in [5], -0.0802; in [6] it was 1.29. The z-score in test [7] was -0.276 (inactive); in test [8], -0.794; in [9] it was -1.01; in test [10] it was 1.59 (inactive).

`CC(C)[Si](C#Cc1ccccc1)(O[C@H](c1ccccc1)c1cn(Cc2ccccc2)nn1)C(C)C`: the z-score is -1.6 in test [1]; -0.433 in test [2]; -2.13 in test [3]; -1.8 in [4]; -2.46 in test [5]; -1.19 in test [6]. For the same compound, the z-score in [7] is 0.24 (inactive); in [8] it was -0.425; in test [9], -0.0328; in test [10], -0.486 (inactive).

As to `O=C(O)C1=CC[C@H]2C(=O)N(c3ccccc3)C(=O)[C@@H]12`, the z-score was -1.05 in test [1]; -0.261 in test [2]; -0.625 in test [3]; -0.911 in test [4]; -0.222 in test [5]; -0.915 in [6]. In addition, the z-score is -0.162 (inactive) in test [7], 0.364 in test [8], -1.46 in test [9] and 0.64 (inactive) in test [10].

For the compound `COc1ccc(NN2C(C(O)c3ccc(F)cc3)C=CC3C(=O)N(C4CCCCC4)C(=O)C32)cc1` (stereo not given), the z-score in [1] was -0.705; in test [2] it was -0.17; in test [3], -0.0716; in [4] it was -1.05; in test [5], -1.08; in test [6], -0.496. For the same compound, the z-score was -1.23 (inactive) in [7], -0.169 in [8], -0.191 in test [9] and 0.227 (inactive) in test [10].

As to `C=C(C(=O)CC[C@@H](OC(=O)c1ccccc1-c1ccccc1C(=O)O)c1cccc(OCCO)c1)C(C)C`, the z-score in test [1] was 0.811; in test [2] it was 0.647; in [3] it was -0.474; in [4], -0.305; in [5], -0.637; in test [6], -1.12. Besides, the z-score is 1.01 (inactive) in test [7], -0.143 in test [8], 0.0602 in [9] and 1.33 (inactive) in [10].

Regarding `COCCOC(=O)N1C(=O)[C@@]2(c3cc(C#CCNC(N)=O)ccc31)[C@H](C(N)=O)[C@H]1C(=O)O[C@H](c3ccccc3)[C@H](c3ccccc3)N1[C@@H]2c1ccc(O)cc1`, the z-score is 1.05 in test [1]; -0.142 in test [2]; 0.779 in test [3]; 0.394 in test [4]; -0.896 in test [5]; -0.507 in [6]. For the same compound, the z-score in [7] was -0.0468 (inactive); in [8], -0.883; in test [9], 0.326; in test [10], 1.22 (inactive).

Consider `C=CCC(OC(C)=O)[C@@H]1[C@@H](N(Cc2ccc(-c3ccccc3)cc2)C(=O)Cc2ccc(OC)cc2)c2cc(OCCCO)ccc2N1C(=O)Cc1ccc(OC)cc1` (stereo not given in full), for which the z-score is 0.0816 in test [1]; 0.9 in [2]; -0.103 in test [3]; 0.11 in test [4]; -0.203 in [5]; 2.58 in test [6]. Also, the z-score in [7] was -0.454 (inactive); in [8] it was -0.0751; in [9], 0.504; in test [10], 0.117 (inactive).

For the compound `[N-]=[N+]=NCc1ccccc1C[C@@]1(C(N)=O)N=C(c2ccc(OCCCO)cc2)O[C@@H]1c1ccccc1N=[N+]=[N-]`, the z-score in test [1] is -0.908; in [2], -0.278; in test [3] it was -0.705; in [4], -3; in test [5], -3.1; in [6] it was -1.07. The z-score in [7] is -0.71 (inactive); in test [8] it was -1.08; in test [9] it was -0.62; in test [10] it was -0.583 (inactive).

Consider `COc1ccc([Si](C)(C)[C@H]2[C@H](CC(=O)N(CCO)Cc3ccccc3)O[C@@]3(C(=O)N(Cc4ccc(N5C(=O)c6cccc7cccc5c67)cc4)c4ccccc43)[C@@H]2C)cc1`, for which the z-score in test [1] is -1.12; in [2], 1.59; in test [3], -0.899; in test [4], -0.998; in test [5] it was -3.8; in test [6] it was 0.488. The z-score in [7] was -0.381 (inactive); in test [8], -1.05; in test [9], -0.091; in test [10] it was -2.22 (inactive).

In the case of `CC(C)[Si]1(C(C)C)OCc2cc(-c3ccc(-c4ccc(Cl)c(Cl)c4)o3)nc(-c3ccc(Oc4ccccc4)cc3)c21`, the z-score in test [1] is -0.222; in test [2] it was -1.06; in test [3], -0.879; in [4], 0.0719; in test [5], -0.605; in test [6] it was 0.213. The z-score in test [7] is -0.966 (inactive); in test [8], 0.17; in [9], 0.0397; in [10] it was -0.232 (inactive).

In the case of `C=C(COC)C(=O)CC[C@H](OC(C)=O)c1ccc(CO)o1`, the z-score in [1] was 0.0053; in test [2], 0.972; in test [3] it was -0.582; in test [4], 0.657; in test [5], 1.76; in test [6] it was 0.378. Further, the z-score was -0.587 (inactive) in [7], -0.563 in test [8], -0.434 in test [9] and 0.642 (inactive) in test [10].
